Screening results (PubChem)
This is a sample that favours compounds with a hit; in the whole collection about 2.4% have one here.
D2 ag-1 = Beta-Arrestin HTS for Positive Allosteric Modulators of the Human D2 Dopamine Receptor: Agonists | AID 624465, 2012 | actives 0.084% (n = 360,000) | activation, % (concentration not given with the values) | DiscoveRx PathHunter D2 beta-arrestin, luminescence, 90 min; 100% = 57 uM dopamine signal | D(2) dopamine receptor (Homo sapiens), P14416; in the data active means activation above about 40%; inconclusive means between about 15% and that limit
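DiscoveRx PathHunter D2 beta-arrestin cells (2,100/well) attached overnight, then compound-stimulated 90 min at 37 C in HBSS/10 mM HEPES/0.1% Tween-20 buffer; beta-galactosidase complementation read by luminescence after 1 h at ambient temperature. Dopamine 57 uM final (EC100) as control.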
D2 antag = HTS Assay for Allosteric Antagonists of the Human D2 Dopamine Receptor: Primary Screen for Antagonists; D(2) dopamine receptor (Homo sapiens), P14416; HEK293 TREx D2 cells, calcium flux, dopamine EC80; inhibition, % at 10 µM; actives 2% (n = 340,000); in the data active means inhibition above about 30%; inactive means below that, where a call was filed; further: 0% is about no effect
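Tetracycline-induced HEK293 TREx cells expressing D2 receptor forced-coupled to calcium signalling, loaded with no-wash calcium dye. Compounds added and calcium flux read 180 s, then dopamine added at EC80 and read a further 180 s.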
D2 PAM-1 = HTS Assay for Positive Allosteric Modulators of the Human D2 Dopamine Receptor: Primary Screen for Potentiators. D(2) dopamine receptor (Homo sapiens), P14416. HEK293 T-REx D2, calcium flux, EC20 dopamine potentiation. potentiation, % at 10 µM. actives 0.34% (n = 340,000);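 active means potentiation over 3 SD above the plate norm, cut at about 30% in these data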; further: 0% is about no effect
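Tetracycline-induced Hek293 Trex D2 cells, force-coupled to calcium, loaded with no-wash calcium dye. Compound added with 180 s kinetic read for agonism, then EC20 dopamine and a further 180 s read for potentiation.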
D2 ag-2 = HTS Assay for Allosteric Agonists of the Human D2 Dopamine Receptor: Primary Screen for Agonists | D(2) dopamine receptor (Homo sapiens), P14416 | HEK293 T-REx D2 cells, calcium flux agonist mode | activation, % at 2 µM | actives 0.53% (n = 340,000);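 active means activation over 3 SD above normal in the single-dose calcium agonist read, cut at about 30% in these data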; further: 0% is about no effect
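Calcium-flux readout, 1 cycle/sec over 180 s following compound pin transfer, in inducible HEK293 Trex D2 cells (force-coupled); dopamine controls included. Positive calcium responses during this window marked compounds as potential agonists.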
D2 PAM-2 = Beta-Arrestin HTS for Positive Allosteric Modulators of the Human D2 Dopamine Receptor: Potentiators | D(2) dopamine receptor (Homo sapiens), P14416 | DiscoveRx D2 beta-arrestin cells, luminescence, 90 min; 100% = 57 uM dopamine signal | potentiation, % (concentration not given with the values) | actives 0.23% (n = 360,000) | AID 624464, 2012; in the data active means potentiation above about 50%; inconclusive means mostly about 30% to 49%
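PathHunter beta-arrestin assay in DiscoveRx D2 cells. Compounds were added with an EC20 of dopamine (50 nM final) for 90 min at 37 deg C. Luminescence was read 1 h after detection reagent, with 57 uM dopamine as the EC100 control.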
D3 arrestin ag = qHTS of D3 Dopamine Receptor Agonist: D3 Dopamine Receptor B-arrestin Agonist Confirmatory Assay. shares compounds with D2 ag-2. DiscoveRx D3 beta-arrestin cells, luminescence, 90 min. Potency, µM (titrated, usually from 76.9 µM), for inactives: top-dose activation, usual class: activators. actives 4% (n = 2,300). AID 720506, 2013;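 further: potency means the concentration at half of the fitted maximal effect; 100% = dopamine control response; nearly all actives have a fitted effect of over 70% in size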
Target sequence (P35462 whole entry, looked up): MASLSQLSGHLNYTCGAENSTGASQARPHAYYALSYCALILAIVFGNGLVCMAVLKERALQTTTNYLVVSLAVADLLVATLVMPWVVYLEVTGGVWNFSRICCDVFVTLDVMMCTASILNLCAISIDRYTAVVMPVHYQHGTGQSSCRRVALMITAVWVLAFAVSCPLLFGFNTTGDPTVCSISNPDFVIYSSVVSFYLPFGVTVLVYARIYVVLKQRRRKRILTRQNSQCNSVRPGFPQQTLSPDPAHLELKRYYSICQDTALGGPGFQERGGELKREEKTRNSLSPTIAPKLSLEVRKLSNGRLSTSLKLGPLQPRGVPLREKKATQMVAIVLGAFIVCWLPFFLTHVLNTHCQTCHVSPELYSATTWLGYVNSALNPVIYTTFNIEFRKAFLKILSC
D2 ag-3 = qHTS of D3 Dopamine Receptor Agonist: D2 Dopamine Receptor B-arrestin Agonist Counterscreen. DiscoveRx PathHunter D2 beta-arrestin, luminescence, 90 min; response scale: percent relative to full dopamine signal. Potency, µM (top dose mostly 76.9 µM), without a hit: top-dose activation, usual class: activators. shares compounds with D2 ag-2. actives 5.9% (n = 2,300); further: potency means the concentration at half of the fitted maximal effect; % of control where 0% means no effect; nearly all actives have a fitted effect of over 70% in size
* = called active by the depositor; ? = inconclusive; . = not tested or not shown. Unless noted, the call rests on the fitted dose curve; in most records, active means well fitted activation curve with a large enough effect; inconclusive means small, poorly fitted or top-dose-only effect; inactive means flat fitted curve, though single readings scatter.

SMILES | D2 ag-1 | D2 antag | D2 PAM-1 | D2 ag-2 | D2 PAM-2 | D3 arrestin ag | D2 ag-3
NC(=O)NC(=O)COC(=O)[C@H](Cc1ccccc1)NC(=O)c1cccs1 | -1.8 | 10.1 | 4.2 | 17.0 | -19.3 | 13.8% | -5.4%
OC(COc1ccc(Br)cc1)CN1CCN(c2ccccc2)CC1 (stereo unspecified) | -2.7 | 81.2* | -17.6 | 61.4* | -14.4 | ? | ?
CNc1c(NC(=O)C2CCC(C)CC2)c(=O)oc2ccccc12 (stereo unspecified) | -3.4 | -9.5 | -9.5 | 0.5 | -3.5 | . | .
CN=c1scc(-c2ccc(F)cc2)n1/N=C/c1ccc(O)c(O)c1 | 102.9* | 76.2* | . | 31.9* | ? | 12.6µM* | 31.6µM*
Cc1c(NC(=O)c2cccc(NC(=O)COc3cccc(Br)c3)c2)c(=O)n(-c2ccccc2)n1C | 3.6 | . | . | . | 1.6 | . | .
CCC(=O)N1c2ccc(S(=O)(=O)N3CCN(CC)CC3)cc2CC1C (stereo unspecified) | 6.6 | 38.6* | -16.1 | 47.6* | -9.3 | -7.4% | 27.7%
CCCC(c1nnnn1CCOC)N1CCN(Cc2ccccc2)CC1 (stereo unspecified) | 0.8 | -17.2 | -7.6 | 33.0* | -6.6 | -11.4% | 4.3%
COc1ccc(NC(=O)Cc2cccs2)cc1S(=O)(=O)N1CCCCC1 | 0.0 | . | . | . | -20.6 | . | .
Cc1ccc(CN2C(=O)CCSc3ccc(Cl)cc32)cc1 | -2.9 | -5.9 | -4.3 | 0.8 | -3.4 | . | .
Cc1cccc(NS(=O)(=O)c2ccc(-c3ccc(=O)[nH]n3)o2)c1 | 3.7 | . | . | . | -3.5 | . | .
NNC(=O)CCn1nnc2ccccc21 | 4.0 | . | -4.0 | . | -24.7 | -7.3% | -2.7%
O=C(CN(Cc1ccc(F)cc1)C(=O)CNS(=O)(=O)c1ccc(F)cc1)NCC1CCCO1 (stereo unspecified) | 2.6 | 9.2 | -0.6 | 3.5 | 4.0 | 1.1% | -0.8%
CCc1ccccc1Nc1cc(C(=O)NC2CCC(C)CC2)c2ccccc2n1 (stereo unspecified) | . | . | 24.1 | -0.7 | . | . | .
COc1ccccc1C=NNC(=O)NN=Cc1ccccc1OC | -1.7 | . | . | . | -10.6 | . | .
COc1ccc(CN=Cc2[nH]c3ccc(Br)c(Cl)c3c2O)cc1 | 4.8 | 42.5* | -14.3 | 50.7* | -1.7 | 29.2% | 28.4%
O=C(/C=C/c1ccccc1[N+](=O)[O-])NNC(=O)c1ccncc1 | -3.4 | 0.4 | 0.5 | 1.4 | -5.1 | -15.7% | -11.0%
COC(CNC(=O)Cn1nc(Cc2ccncc2)c2ccccc2c1=O)OC | 1.9 | -12.5 | 2.2 | -0.1 | -12.3 | -0.6% | 3.7%
O=C1C[C@@H]2c3c(cccc3CN1Cc1ccc(F)cc1)C[C@@H](O)[C@H]2O | -3.2 | -3.5 | 5.2 | 1.2 | -6.7 | -4.5% | -3.0%
O=C(Nc1ccc(C(=O)NCCCN2CCN(c3ccccc3)CC2)cc1)C1=CSCCO1 | 44.4* | 81.4* | -20.4 | 81.8* | -19.0 | 10.7% | ?
c1ccc(-c2ccncn2)cc1 | -0.2 | . | . | . | -5.7 | . | .
O=C(O)C(Cc1ccccc1)N1C(=O)c2ccccc2C1=O (stereo unspecified) | -3.0 | 13.7 | -16.4 | 0.5 | 4.5 | . | .
COCc1cc(C)nc2sc3c(c12)NC(c1ccc(O)cc1)N(c1ccc(C)cc1)C3=O (stereo unspecified) | . | . | 3.6 | . | . | . | .
COc1ccc(Br)cc1/C=C/C(=O)Nc1ccc2ccccc2c1 | -0.5 | -21.6 | -19.3 | -0.2 | -9.3 | . | .
Clc1ncc(CN2CCN(c3ccccc3)CC2)s1 | 47.5* | 83.7* | -26.0 | 74.7* | 8.6 | ? | 5.01µM*
O=C(O)CCCCCCCCc1cn(CCc2c[nH]c3ccccc23)nn1 | -1.5 | -1.1 | -20.0 | 93.3* | -7.8 | 2.9% | -2.3%
SMILES | D2 ag-1 | D2 antag | D2 PAM-1 | D2 ag-2 | D2 PAM-2 | D3 arrestin ag | D2 ag-3
Oc1ccccc1N=Cc1c(O)ccc2ccccc12 | 8.1 | -2.4 | 14.7 | 24.1 | -7.1 | . | .
COc1ccccc1/C=C/CN1CCN(c2ccccc2)CC1 | 11.9 | 76.8* | -25.8 | 76.7* | 6.8 | 4.4% | ?
CN1CCC(=C2c3ccccc3CC(=O)c3sccc32)CC1 | -2.8 | 7.9 | 9.7 | 1.5 | -26.7 | . | .
CCCC(C)NC(=O)c1cc(S(=O)(=O)N2CCCCCC2)ccc1OC (stereo unspecified) | -2.4 | -11.9 | 4.3 | 0.5 | -0.2 | -4.7% | -0.1%
CN(C)C(=O)CCc1ccc2c3c([nH]c2c1)[C@]1(CCc2ccccc2)[C@@H](C(=O)N2CCCCC2)C[C@H](CC(=O)NCCCn2ccnc2)C(=O)N1CC3 | -2.2 | . | . | . | -0.7 | . | .
Cc1noc(C)c1COc1ccc(C(=O)N(C)CCOc2ccccc2)cc1 | 11.8 | -21.7 | -25.6 | 0.2 | -2.2 | -8.3% | 6.4%
CC1Cc2cc(S(=O)(=O)CCC(=O)NCc3ccccc3Cl)ccc2N1C(=O)C1CC1 (stereo unspecified) | . | . | 4.1 | 0.2 | . | . | .
Nc1ccc2c3c(cccc13)C(=O)N(c1ccccc1)C2=O | 2.9 | -18.2 | 6.0 | -1.8 | 4.7 | . | .
c1ccc(Cc2noc(CN3CCN(CCOc4ccccc4)CC3)n2)cc1 | 1.7 | 55.5* | -24.7 | 62.9* | -6.4 | ? | 20.6%
Cc1cccc(NC(=O)CN(C)S(=O)(=O)c2ccc3c(c2)c(=O)n(C)c(=O)n3C)c1C | . | . | -1.5 | 5.3 | . | . | .
CCc1cnc2c(c1SCc1c(F)cccc1Cl)c(=O)n(C)c(=O)n2C | . | . | -0.2 | 0.8 | . | . | .
Cc1cc2oc(C(=O)Nc3ccc(S(N)(=O)=O)cc3)cc(=O)c2cc1C | . | . | -12.1 | 1.0 | . | . | .
Cc1cc(-c2n[nH]c(=S)n2/N=C/c2sccc2C)n[nH]1 | -2.1 | -15.0 | -25.5 | 65.9* | -2.3 | -16.1% | -11.8%
O=C1CC(NS(=O)(=O)c2ccc3ccccc3c2)CN1c1ccccc1 (stereo unspecified) | 3.6 | -10.2 | -9.3 | -0.5 | 16.0 | . | .
